# Screening results (PubChem BioAssay)
# KLK7 zymogen act: proKLK7 zymogen activators, primary screen, biochemical, fluorescence intensity. activation, % at 7 µM. 0.9% of 370,000 active. purified proKLK7, EDANS-DABCYL substrate fluorescence; 100% is mature enzyme control, 0% vehicle;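 active = activation above the mean of all tested compounds plus 3 SD, computed per campaign excluding outliers beyond control limits, cut at about 13% in these data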
# ADAM10 inh: human ADAM10 inhibitors, primary screen, biochemical, QFRET, HTS | recombinant ADAM10, EDANS/DABCYL FRET peptide cleavage, 3 h | inhibition, % at 7 µM | 0.62% of 370,000 active;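 active = inhibition above a per-campaign cutoff equal to the mean of compounds falling between control-based bounds plus 3 SD, cut at about 20% in these data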;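 note: 0% = DMSO wells while the 100% control is not disclosed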
# Target sequence (O14672 214-748 limits assumed): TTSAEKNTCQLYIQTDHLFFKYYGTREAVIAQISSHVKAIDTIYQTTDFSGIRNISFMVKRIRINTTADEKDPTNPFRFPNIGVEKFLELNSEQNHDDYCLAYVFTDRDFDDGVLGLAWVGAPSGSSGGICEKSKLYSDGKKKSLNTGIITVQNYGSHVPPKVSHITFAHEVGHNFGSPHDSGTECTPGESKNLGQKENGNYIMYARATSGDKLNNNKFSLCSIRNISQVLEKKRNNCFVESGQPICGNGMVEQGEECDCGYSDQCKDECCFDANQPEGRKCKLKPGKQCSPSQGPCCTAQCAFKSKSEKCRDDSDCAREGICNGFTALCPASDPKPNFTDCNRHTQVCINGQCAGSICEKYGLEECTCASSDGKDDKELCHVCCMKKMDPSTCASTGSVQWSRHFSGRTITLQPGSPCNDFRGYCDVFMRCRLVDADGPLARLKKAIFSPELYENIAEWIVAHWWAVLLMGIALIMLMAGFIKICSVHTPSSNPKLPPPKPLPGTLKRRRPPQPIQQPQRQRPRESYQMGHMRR
# ADAM17 inh: ADAM17 inhibitors, primary screen, biochemical, QFRET. inhibition, % at 6.95 µM. recombinant ADAM17, EDANS/DABCYL FRET peptide cleavage. 0.83% of 370,000 active. Disintegrin and metalloproteinase domain-containing protein 17 (Homo sapiens), P78536;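 active = inhibition above the mean of compounds lying between control limits plus 3 SD, set per campaign, cut at about 8.5% in these data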;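 note: 0% = DMSO-only wells as the low control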
# AHR activator: AHR activators, primary screen, cell-based, luminescence, luciferase reporter, human; AHR-responsive luciferase reporter cells; 2.5% of 320,000 active; AID 2796, 2010; Aryl hydrocarbon receptor (Homo sapiens), P35869; activation, % at 5 µM; in the data active = activation above about 47%;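 note: 0% = vehicle wells and 100% = reference agonist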
# rCAG binder: binders of r(CAG) RNA repeats, primary screen, biochemical, fluorescence. r(CAG) RNA repeat, TO-PRO-1 dye displacement fluorescence. inhibition, % at 3 µM. 1.3% of 370,000 active;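 active = inhibition above the plate cutoff, the mean of all test compounds on that plate plus 3 SD, cut at about 35% in these data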;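 note: 0% = DMSO alone and 100% = 100 µM mitoxantrone as full dye displacement; higher means more dye released from RNA so lower well fluorescence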
# GRIN3A LBD mod: binders of NR3A ligand-binding domain, primary screen, biophysical, differential scanning fluorimetry, uHTS. NR3A LBD differential scanning fluorimetry, Tm shift; 0% = protein alone, 100% = glycine-bound protein. Tm shift relative to glycine control, % at 25 µM. 2.5% of 340,000 active. AID 1259313, 2017;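 active = melting temperature shift of at least 10% of the positive control shift, at one fixed dose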
# * hit, by the source's call; i = inactive; nt = not tested or not shown; ! = not active in a repeat. Shown are actives, neighbours in structure and some others; about 7% of the full set was active somewhere.
SMILES,KLK7 zymogen act,ADAM10 inh,ADAM17 inh,AHR activator,rCAG binder,GRIN3A LBD mod
Nc1nc(SCC(=O)Nc2ncc(Cl)cc2Cl)n[nH]1,0,3,0,1,8,2
Cc1cc(-c2ccccc2)nc(N/N=C/c2ccc([N+](=O)[O-])cc2)n1,0,3,1,-5,10,24*
CC1=C(CC(=O)c2ccc(Cl)cc2)C(=O)c2ccccc2C1=O,-1,6,-1,55*,10,-5
CC(=O)N1c2cc(S(=O)(=O)Nc3c(C)n(C)n(-c4ccccc4)c3=O)c(Br)cc2CC1C (stereo not drawn),0,-3,-3,nt,1,nt
O=c1oc2ccccc2n1CSc1nc2ccccc2s1,0,4,-2,61*,2,1
COc1ccccc1NC(=O)NC(=O)c1ccccc1,0,10,2,49*,5,0
COc1cccc(-c2c(C(=O)N/N=C(\C)c3cccnc3)nnn2-c2nonc2N)c1,0,8,1,62*,3,2
Cc1cc(C(=O)Nc2ccc(S(=O)(=O)N3CCOCC3)cc2)ccc1[N+](=O)[O-],0,11,0,2,3,30*
CCOc1ccc(NC(=O)Nc2ccc3c(c2)nnn3C)cc1,0,-27,-12,-3,1,16*
Cc1ccc(-c2cc(-c3ccccc3)nc(N/N=C/c3cccnc3)n2)cc1,-3,-35,-12,63*,9,-6
N#Cc1cccc(NC(=O)c2cc(C3CCCCN3C(=O)c3cccs3)on2)c1 (stereo not drawn),0,4,-1,nt,2,nt
COc1ccc(Cl)cc1NC(=O)c1nnn(CC(=O)Nc2ccc3c(c2)OCO3)c1N,0,-6,2,6,11,20*
Cc1csc2ncc(C(=O)Nc3ccc4c(c3)OCCO4)c(=O)n12,0,1,-1,11,4,0
CC(C)c1cccc(C(C)C)c1NC(=O)OC1CCCCC1,0,-9,3,nt,0,nt
CC1(C)O[C@@H]1COc1c2ccoc2cc2oc(=O)ccc12,2,-17,-6,70*,1,1
COc1ccc(CC(=O)Nc2ccc(-c3cn4ccccc4n3)cc2)cc1,-5,-205,-75,-5,9,3
CC1(C)CC(=O)C2=C(C1)N(Cc1ccco1)C(=O)C2(O)C(F)(F)F (stereo not drawn),0,3,0,0,0,68*
O=C(N/N=C/C=C/c1ccccc1)c1ccncc1,-1,7,6,8,2,25*
Cc1ccc(-c2cc(C(=O)N/N=C/c3ccccc3)n[nH]2)o1,-1,-2,-1,30,2,10
CCc1nnc(NS(=O)(=O)c2ccc(NC(=O)c3ccccc3C)cc2)s1,0,4,-1,0,23,-2
O=C(CSc1ncnc2[nH]ncc12)Nc1nc(-c2ccc(F)c(F)c2)cs1,0,14,0,-8,-7,20*
O=C(Nc1cccnc1)c1ccc(Cl)c(S(=O)(=O)N2CCCCC2)c1,0,-1,-3,34,-4,4
COc1ccc(OCC(=O)Nc2ccc(N3CCCCC3)cc2)cc1,1,-2,-3,3,-7,19*
CN(Cc1ccccc1)S(=O)(=O)c1nnc(NC(=O)c2ccc(F)cc2)s1,0,3,-2,0,4,-1
COc1cc(NC(=O)c2cccs2)c(OC)cc1NC(=O)Cc1ccccc1,0,0,0,1,5,-2
SMILES,KLK7 zymogen act,ADAM10 inh,ADAM17 inh,AHR activator,rCAG binder,GRIN3A LBD mod
COc1ccc(NC(=S)Nc2ccccn2)c(OC)c1,0,-5,7,33,3,3
CCOC(=O)c1c(NC(=O)Nc2ccc(Cl)cc2)sc(C)c1C,0,6,2,8,3,1
Cn1c(=O)c(C(=O)Nc2ncccc2O)c(O)c2ccccc21,-1,3,-1,77*,-2,-1
Cn1c2ccccc2c2ccc3c(c21)C(=O)C=CC3=O,1,-49,-12,nt,33,-12
COc1ccc(N(CCCN2C(=O)c3cccc4cccc(c34)C2=O)C(=O)c2cccnc2)cc1,0,-7,-3,75*,-4,-3
C(=N\Nc1nc(Nc2ccccc2)nc(Nc2ccccc2)n1)/c1cccnc1,0,11,5,142*,13,27*
Cc1ccc(-c2sc(C(=O)NN)c(C)c2C#N)cc1,0,-11,4,17,10,2
Cc1cc(C)n(-c2nc3c(c(=O)[nH]c(=O)n3C)n2Cc2ccccc2)n1,1,0,-1,1,-1,0
O=C(O)c1ccc(S(=O)(=O)c2ccc3c(c2)C(=O)N(NC(=O)c2ccccc2)C3=O)cc1,0,-9,-6,3,2,23*
Cc1cccc(COCC(Cc2ccccc2)N2CCN(C(=O)c3cccc(C)c3)CCC2=O)c1 (stereo not drawn),1,-2,1,3,-2,-5
S=C(NCCN1CCOCC1)Nc1ccc(-c2nc3ccccc3[nH]2)cc1,0,-41,-11,12,0,15*
O=C(N/N=C/c1ccncc1)c1cc2ccccc2cc1O,0,12,0,nt,34,13*
Cc1ccc(-c2nc(SCC(=O)NCC3CCCO3)c(-c3ccccc3)[nH]2)cc1 (stereo not drawn),0,-16,-5,70*,4,0
COc1cc(NC(=O)c2ccc3c(c2)OCCO3)ccc1NC(=O)c1ccccc1Cl,0,-3,0,-17,-2,29*
CC(C)[C@@H]1CC[C@@H](C)C[C@H]1OC[B-](F)(F)F,0,6,3,nt,2,nt
COc1ccc(-c2cc(-c3ccc(Br)cc3)nc3ncnn23)cc1OC,5,-47,-19,54*,7,-1
COc1ccccc1NC(=O)CSc1nnc(-c2ccoc2C)o1,0,-5,-6,-2,2,2
OC[C@@H]1[C@@H](c2ccc(Cl)cc2)C(c2ccccc2)=NN1c1ccccc1,-130,i,i,nt,10,24*
Cc1cccc(C)c1NS(=O)(=O)c1ccc(-c2ccc(=O)[nH]n2)o1,0,-9,-4,4,-2,-1
O=[N+]([O-])c1cccc(C(=Nc2cccc(Cl)c2)NO)c1,0,-1,-2,88*,0,-1
COc1cc2c(c(OC)c1OC)C1(CCCCC1)CC2NCC=C(C)C (stereo not drawn),0,-7,-5,nt,-3,nt
CC(=O)c1sc(NC(=O)C2COc3ccccc3O2)nc1C (stereo not drawn),0,2,1,0,3,-1
Cc1onc(-c2ccccc2Cl)c1C(=O)Nc1cccc(S(=O)(=O)N2CCOCC2)c1,0,-17,0,4,2,3
